Screens deposited in PubChem by National Center for Advancing Translational Sciences (NCATS).
Rows were chosen to be rich in hits. Some 4% of all compounds tested hit in one or more screens of this group.
D1 agonist: agonists of human D1 dopamine receptor; activation, % at 2 µM; HEK293 T-REx D1 cells, calcium flux, agonist mode; P21728; AID 504660; actives 1% (n = 360,000); further: 0% is about no effect
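Inducible HEK293 T-REx D1 cells, force-coupled to calcium signalling, were plated at 4000 cells/well with tetracycline and held overnight at 30 C. After no-wash calcium dye loading, compound-evoked calcium rise over 180 s flagged agonists.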
GRP78 ERSR act: ER stress response induction in glioma | U87-MG GRP78 promoter luciferase reporter, 16 h | Potency, µM, for the others: top-dose activation, usual class: activators | actives 0.02% (n = 420,000); active means well fitted activation curve with a large enough effect; further: potency means the concentration at half of the fitted maximal effect; series mostly up to about 76 µM; % of control where 0% means no effect; nearly all actives have a fitted effect of over 35% in size
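Stably transfected U87-MG human glioma cells carrying a GRP78-based luminescent sensor were seeded at 1000 cells/well, pin-dosed with compounds and incubated 16 h. Luciferase reagent was then added, and end-point luminescence was read after 10 min at room temperature.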
D1 antag: blocks dopamine activation of the human D1 receptor. actives 3.2% (n = 360,000). P21728. HEK293 TREx D1 cells, calcium flux, dopamine EC80; active compounds read low. activity change, negative = inhibition, % at 10 µM. AID 504652; in the data active means activity change below about -30%; further: on the % scale 0 is the no-effect control and ±100 the full control effect
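Antagonism measured as reduced calcium response to an EC80 dopamine addition following 180 s compound pre-read; cells were inducible HEK293 Trex D1 plated overnight at 30 C, read kinetically at 1 cycle/sec.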
TRHR PAM: allosterically enhances the human TRH receptor; P34981; TRHR cells, fluo-8 calcium fluorescence, EC20 TRH enhancement; enhancement, % at 2 µM; actives 0.66% (n = 360,000); AID 493056; in the data active means enhancement above about 30%; further: 0% is about no effect
Target sequence (P34981 whole entry, looked up): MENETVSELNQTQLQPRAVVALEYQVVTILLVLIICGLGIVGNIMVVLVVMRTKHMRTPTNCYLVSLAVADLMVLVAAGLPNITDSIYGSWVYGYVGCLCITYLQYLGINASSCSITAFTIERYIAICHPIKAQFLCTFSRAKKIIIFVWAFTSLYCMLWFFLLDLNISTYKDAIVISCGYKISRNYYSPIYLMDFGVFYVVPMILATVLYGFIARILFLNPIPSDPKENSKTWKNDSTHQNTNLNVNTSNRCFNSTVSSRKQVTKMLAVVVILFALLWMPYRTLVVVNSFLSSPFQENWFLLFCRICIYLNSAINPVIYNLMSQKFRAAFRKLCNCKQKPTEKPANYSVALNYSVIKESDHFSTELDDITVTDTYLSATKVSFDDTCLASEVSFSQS
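TRHR-expressing cells loaded with fluo-8 calcium dye were read kinetically (ex 480/em 530) during compound addition, then stimulated with an EC20 of TRH (10 nM final). Enhancement of the Gq-mediated intracellular calcium response was scored.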
TRHR ag: TRH receptor (human) agonism; P34981; TRHR cells, calcium flux fluo-8, FDSS agonist mode; activation, % at 2 µM; actives 0.18% (n = 360,000); AID 493084; further: 0% is about no effect
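TRHR-expressing cells, plated overnight in medium with 10% serum, were loaded with fluo-8 calcium dye at room temperature. After a 10 s baseline, library compound was pin-added and calcium release was recorded kinetically (ex 480/em 530) as agonist response.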
D1 potentiator: potentiators of human D1 dopamine receptor; P21728; HEK293 TREx D1 cells, calcium flux, dopamine EC20 potentiation; potentiation, % at 10 µM; actives 0.036% (n = 360,000); in the data active means potentiation above about 30%; further: 0% is about no effect
Active calls of the source: *; nt = no result given; ! = a repeat was not active. Unless noted, no stated cut-off is given here; in the data, active means activation above about 30%; inactive means the rest.

SMILES | D1 agonist | GRP78 ERSR act | D1 antag | TRHR PAM | TRHR ag | D1 potentiator
Cc1cccc(C(=O)NC2CC3CCCC(C2)N3Cc2ccccc2)c1 (stereo unspecified) | 0.5 | -3.7% | -30.5* | 3.4 | 0.0 | -12.1
Cc1ccsc1C1NC(=O)c2c(sc3c2CCN(C)C3)N1 (stereo unspecified) | 12.0 | -0.6% | 4.5 | -2.5 | 7.9 | -2.9
Cc1onc(-c2ccccc2Cl)c1C(=O)Nc1ccc(Cl)cn1 | 1.5 | -0.4% | 5.4 | 31.1* | -1.0 | 0.4
Cc1cc(C)cc(-n2c(C)cc(/C=N/NC(=O)CN(c3c(C)cccc3C)S(C)(=O)=O)c2C)c1 | 1.6 | 1.4% | 16.3 | 25.8 | -0.6 | 9.8
COc1ccccc1C(=O)Nc1sc(C(=O)N2CCCC2)c(C)c1C#N | 1.2 | -3.1% | -2.1 | 3.5 | 0.2 | -2.5
COc1cc(Cl)c(S(=O)(=O)N2CCN(c3c(C)cccc3C)CC2)cc1Cl | 1.4 | -5.4% | 4.7 | -3.8 | 1.4 | -5.8
Brc1ccc(C2=CC(c3cccs3)n3ncnc3N2)cc1 (stereo unspecified) | 59.7* | -2.1% | 8.1 | 3.4 | 66.3* | 1.1
CCOC(=O)CC(NC(=O)CCc1c(C)nc2c(c1C)c(=O)n(C)c(=O)n2C)c1ccc(OCC)c(OC)c1 (stereo unspecified) | -0.2 | -2.4% | -32.7* | 6.2 | -0.4 | -3.9
COc1ccc(NC(=O)C2CCCN(S(=O)(=O)c3ccc(C)cc3)C2)cc1OC (stereo unspecified) | 1.2 | 0.2% | -1.4 | -2.1 | 0.2 | 3.8
Cc1ccc(S(=O)(=O)n2c3ccccc3c3nnc(C(=O)c4ccccc4)nc32)cc1 | nt | -0.6% | nt | nt | nt | nt
CC(=O)NCCCc1nc2ccccc2n1Cc1ccccc1C | 42.5* | -4.8% | 5.5 | 0.7 | 0.1 | -11.8
Cc1cc(=O)n(Cc2cccc(Br)c2)c2c1c(C)nn2-c1ccccc1 | 14.5 | -4.5% | -79.2* | -4.5 | 0.5 | -6.2
CC(C)=CNNC(=O)c1ccc(O)cc1 | nt | 5.4% | nt | nt | nt | nt
CN1CCc2c(sc(/N=C/c3cc(C(C)(C)C)ccc3O)c2C#N)C1 | 1.4 | -3.9% | -3.5 | -3.2 | 0.1 | -8.2
CCCc1cc(=O)[nH]c2nnc(SCC(=O)N3CC(C)OC(C)C3)n12 (stereo unspecified) | 2.9 | -1.9% | -64.6* | 2.0 | 0.2 | -2.3
O=C(NC1CCCC1)C(c1ccc(F)cc1)N(C(=O)Cc1cccs1)c1ccc2c(c1)OCCO2 (stereo unspecified) | 2.2 | -1.3% | 9.4 | 30.4* | 0.2 | -3.4
COc1cccc(-c2nn(C)c3sc(C(=O)NCc4ccc(C)cc4)cc23)c1 | 7.3 | -0.7% | -5.7 | 4.3 | 1.3 | 1.9
COC(=O)/C=C1\N/C(=N\c2nc(C)cc(C)n2)N(c2ccccc2)C1=O | 0.4 | -5.4% | -52.0* | 0.4 | 0.7 | -2.8
COc1ccccc1C(=O)N[C@@H]1c2ccccc2C2(CCN(Cc3cccnc3)CC2)[C@H]1O | nt | -5.2% | nt | nt | nt | nt
C=CCn1c(SCc2ccc(F)cc2)nnc1-c1sc2nc(C)cc(C)c2c1N | -0.3 | -2.4% | -38.1* | 18.2 | -1.4 | -1.6
COc1ccccc1/C=C/c1cncc(/C=C/c2ccccc2OC)c1 | nt | -2.5% | nt | nt | nt | nt
COc1ccc(C2=NN(C(=O)CSc3nnc(C)c(=O)n3N)C(c3ccco3)C2)cc1 (stereo unspecified) | 1.7 | -0.7% | -80.0* | 4.0 | -0.6 | -4.5
COc1cc(=O)n2c(c1C(=O)NCc1nonc1C)CCN(C(=O)c1cccc(C)c1C)CC2 | nt | 1.0% | nt | nt | nt | nt
CN1CCN(c2ccc(Cl)cc2NC(=O)c2cccc(S(=O)(=O)N(C)C)c2)CC1 | 41.1* | -3.1% | -3.9 | -1.1 | 2.5 | 0.1
Cn1c(=O)[nH]c2c(c1=O)CCO2 | nt | -3.4% | nt | nt | nt | nt
SMILES | D1 agonist | GRP78 ERSR act | D1 antag | TRHR PAM | TRHR ag | D1 potentiator
Cc1cc(C)cc(NC(=O)CSCc2cc(=O)c3cc(Cl)ccc3[nH]2)c1 | -0.2 | -4.1% | -12.0 | -3.3 | -0.8 | 2.2
CCOCCCn1c(=N)c(S(=O)(=O)c2ccc(C)cc2)cc2c(=O)n3cccc(C)c3nc21 | -1.2 | -2.5% | -6.2 | -0.7 | 0.4 | 2.1
COc1ccc(C(=O)Nc2ccc3oc(-c4ccc(F)cc4Cl)nc3c2)cc1 | 0.0 | 3.4% | -37.6* | -6.7 | 0.5 | -2.8
Cc1noc(C)c1C(=O)N1CCC[C@@]2(CCN(Cc3nccs3)C2)C1 | nt | -0.3% | nt | nt | nt | nt
CCC1CCCCN1C(=O)CSc1nc(-c2ccc(OC)c(OC)c2)cc(C(F)(F)F)n1 (stereo unspecified) | 2.7 | -3.0% | 11.5 | 13.7 | -0.3 | -4.8
Cc1ccccc1OCc1ccc(-c2nc(C#N)c(NCCCN(C)C)o2)o1 | 43.9* | 0.5% | -21.5 | 5.9 | 0.1 | -1.3
CC1CC=CC2C1C(=O)N(Cc1ccccc1)C2c1ccc(Br)cc1F (stereo unspecified) | nt | -6.1% | nt | nt | nt | nt
Cc1ccc(N(CC(=O)NCCSCc2ccco2)S(=O)(=O)c2ccc(C)cc2)cc1 | 14.4 | -4.9% | -37.9* | -6.7 | 0.6 | -2.4
FC(F)(F)c1cc(CCN2CCNC[C@@H]2c2ccccc2)cc(C(F)(F)F)c1 | nt | -1.8% | nt | nt | nt | nt
Cc1ccc(NC(=O)C2CCN(S(=O)(=O)c3ccc4c(c3)OCCCO4)CC2)nc1 | 2.3 | -5.2% | -33.0* | -1.9 | 0.2 | -7.1
Cn1c(=O)n(CC(=O)O)c(=O)c2c1nc1n2CCS1 | 1.5 | -5.9% | -9.6 | 39.8*! | -0.5 | -8.8
COc1cccc(-c2nc(COc3ccc(Cl)cc3Cl)no2)c1 | 21.7 | 1.8% | 38.1 | -6.0 | 0.5 | -6.3
CCOC(=O)N1CCN(CC(=O)Nc2sc(CC)cc2C(=O)c2ccc(OC)cc2)CC1 | 8.3 | -5.6% | -30.9* | 0.1 | 2.0 | 1.7
O=C(/C=C/c1cccc([N+](=O)[O-])c1)Nc1ccc(NC(=O)c2cccs2)cc1 | -0.5 | -2.9% | -78.0* | -22.2 | 1.8 | -24.4
COC(=O)NC(c1cccc(C)c1)C(C(C)=O)C(=O)OC (stereo unspecified) | nt | -4.1% | nt | nt | nt | nt
COc1ccc(S(=O)(=O)N2CCCCC2C(=O)O)cc1OC (stereo unspecified) | 0.2 | -5.8% | -12.0 | 32.8* | 0.5 | -4.8
O=C(NCC1Cc2cccc(-c3cccnc3)c2O1)c1cc(-c2ccccc2)n[nH]1 (stereo unspecified) | nt | -0.5% | nt | nt | nt | nt
CCOC(=O)C1CCCN(C(=O)Cn2ncc3c4ccccc4n(Cc4ccccc4)c3c2=O)C1 (stereo unspecified) | 6.7 | 13.6% | 7.9 | 1.6 | -2.6 | -1.9
COc1ccccc1CNS(=O)(=O)c1ccc(-c2cc(C(F)(F)F)on2)s1 | 33.1* | -1.8% | -3.3 | 1.6 | 2.4 | -1.8
COC(=O)c1sc(S(=O)(=O)N2CCN(c3ccc(OC)cc3)CC2)c(C(=O)OC)c1C | 3.4 | -4.8% | -40.0*! | -1.0 | -1.6 | -0.3
COc1cc2nc(CCc3nc4cc(OC)c(OC)cc4[nH]3)[nH]c2cc1OC | nt | 1.1% | nt | nt | nt | nt
COc1ccc(NC(=O)CC2C(=O)N(c3cccc(C)c3)C(=O)N2Cc2cccnc2)cc1 (stereo unspecified) | 0.9 | -1.4% | 2.5 | -1.9 | -0.1 | -2.2
